A selection: hits, their analogues and other compounds. The true share with any hit is near 8.1%.
PINK1 modulator = changes PINK1 expression | PINK1 immunofluorescence, high-content cytometry, 24 h | Potency, µM (titrated, usually from 76.6 µM), most hits filed as activators | 410,000 tested, 0.2% active | AID 624263; active = well fitted activation curve with a large enough effect; inconclusive = small, poorly fitted or top-dose-only effect; cell line not stated here; also: nearly all actives have a fitted effect of over 65% in size
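A stable cell line was treated with compounds at 5 concentrations for 24 hours, with CCCP as control. PINK1 levels and mitochondrial localization were measured by immunofluorescence with mitochondrial, cell and nuclear markers after fixation, read by laser-scanning cytometry.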
RORg inh = ROR gamma (mouse) transcription inhibition | P51450 | Drosophila S2 Gal4-RORgamma UAS-luciferase reporter, 20 h | Potency, µM (highest dose often 53.6 µM), hits mostly inhibitors | 310,000 tested, 5.4% active | AID 2551; also: nearly all actives have a fitted effect of over 60% in size
Target sequence (P51450 whole entry, looked up, the tested form may be a part): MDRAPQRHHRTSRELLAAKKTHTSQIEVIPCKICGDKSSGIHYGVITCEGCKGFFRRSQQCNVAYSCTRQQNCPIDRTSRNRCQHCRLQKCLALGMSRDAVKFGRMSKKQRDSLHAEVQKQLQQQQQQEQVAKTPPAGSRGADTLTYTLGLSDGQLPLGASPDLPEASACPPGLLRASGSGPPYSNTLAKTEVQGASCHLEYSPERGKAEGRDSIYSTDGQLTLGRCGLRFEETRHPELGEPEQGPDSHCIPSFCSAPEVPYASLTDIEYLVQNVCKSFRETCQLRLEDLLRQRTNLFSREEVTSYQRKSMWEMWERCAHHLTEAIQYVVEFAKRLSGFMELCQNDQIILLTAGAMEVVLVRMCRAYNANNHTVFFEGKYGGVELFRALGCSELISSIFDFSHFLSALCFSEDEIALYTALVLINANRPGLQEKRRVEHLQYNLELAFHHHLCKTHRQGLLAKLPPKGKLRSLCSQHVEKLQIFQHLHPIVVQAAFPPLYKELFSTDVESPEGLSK
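Stably transfected Drosophila Schneider cells are the test system, with ROR gamma fused to Gal4 and luciferase under UAS control; luminescence is read after 20 hr of 700 uM copper sulfate induction at ambient temperature.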
ClpP mod = qHTS Assay for Activators of ClpP | Potency, µM (top dose mostly 57.5 µM) | ATP-dependent Clp protease proteolytic subunit (Bacillus subtilis (strain 168)), P80244 | purified B. subtilis ClpP, FRET peptide cleavage, 20 min | AID 651965, 2013 | 340,000 tested, 1.9% active; active = well fitted falling curve with a large enough effect; inconclusive = small, poorly fitted or top-dose-only effect; inactive = no such curve, though single readings can be large or run the other way; also: the source files actives as falling curves though it sought activators and does not explain the sign; nearly all actives have a fitted effect of over 65% in size
Target sequence (P80244 whole entry, looked up): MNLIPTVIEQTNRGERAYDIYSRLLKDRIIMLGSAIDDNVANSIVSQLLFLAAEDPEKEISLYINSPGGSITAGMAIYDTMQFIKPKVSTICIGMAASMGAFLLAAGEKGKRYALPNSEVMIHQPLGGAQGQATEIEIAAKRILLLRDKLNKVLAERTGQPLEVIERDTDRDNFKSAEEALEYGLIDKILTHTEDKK
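Buffer: 100 mM Tris/HCl pH8, 100 mM KCl, 0.05% low protease BSA, 2.5% glycerol, 0.01% Tween-20. ClpP 10 microg/mL final; 20 min RT; delta FRET normalized to ADEP and DMSO controls.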
Gal4-VP16 FLuc = counter-screen for ROR gamma inhibitors: Gal4-VP16 reporter; AID 2546; Potency, µM (series often up to 53.6 µM), usual class: inhibitors; Drosophila S2 Gal4-VP16 UAS-luciferase, luminescence, 20 h; 310,000 tested, 3.5% active;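 also: Gal4-VP16 expression switched on by copper sulfate through the metallothionein promoter; nearly all actives have a fitted effect of over 50% in size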
Epigenetic derep = epigenetic control regulation, reporter derepression. 280,000 tested, 0.2% active. Potency, µM (highest dose often 53.9 µM), most hits filed as activators. murine LDR cells, GFP reporter derepression, 30 h; also: nearly all actives have a fitted effect of over 60% in size
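Murine LDR cells carrying a silenced, genomically integrated CMV-driven GFP reporter were exposed to compound for 30 hours at 37 C. After PBS washes, GFP-positive cells (20–120 um objects) were counted by laser-scanning microplate cytometry.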
Sfp inh = Sfp phosphopantetheinyl transferase inhibition; AID 1490; 310,000 tested, 3.5% active; Biochemical Sfp PPTase activity, qHTS; Q9F4F7; Potency, µM, hits mostly inhibitors;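 also: the enzyme is Sfp with the accession as filed and its product quenches rhodamine fluorescence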
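Sfp 15 nM + cpd, 15 min RT; start w/ rhodamine-CoA 5 uM, BHQ-2-YbbR 12.5 uM (final); 50 mM Hepes pH 7.6, 10 mM MgCl2, 0.01% NP-40, 0.01% BSA; read 525/598 nm at 0 and 30 min.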
ClpP inh valid = Bacillus subtilis ClpP inhibition, validated hit. shares compounds with ClpP mod. purified B. subtilis ClpP, FRET-FV substrate cleavage, 20 min. Potency, µM (doses to about 57.5 µM), most hits filed as inhibitors. 470 tested, 40% active; also: nearly all actives have a fitted effect of over 70% in size
A number is an active result; . = inactive; ? = inconclusive; / = no result shown; [ ] = another dose, or the depositor's remark. Unless noted, calls follow the shape of the dose curve; as a rule, active = well fitted curve in the direction sought with a large enough effect; inconclusive = small, poorly fitted or top-dose-only effect, or another doubt; inactive = no such curve, though single readings can be large; an effect the other way counts as inactive or inconclusive.

SMILES	PINK1 modulator	RORg inh	ClpP mod	Gal4-VP16 FLuc	Epigenetic derep	Sfp inh	ClpP inh valid
COc1ccc(C(=O)C=Cc2ccc(OCc3ccccc3)c(OC)c2)cc1OC	.	/	.	/	/	/	/
Fc1ccc(CNc2cnccn2)cc1	.	.	3.2µM	.	.	.	22µM
Cc1ccc(-n2c(=O)c3c(c4cc(C)ccc4n3C)n(CC(=O)Nc3cc(C)cc(C)c3)c2=O)cc1	.	/	.	/	.	/	/
CCCN(Cc1cc2cc(OC)ccc2[nH]c1=O)C(=O)c1ccco1	.	?	/	.	.	.	/
Cc1ccc(CCNC(=O)c2cc(C)nc3c2c(C)nn3-c2ccc(C)cc2)cc1	.	/	.	/	.	/	27µM
CC(C)(C)OC(=O)NCCCCCNC(=O)c1[nH]cnc1C(=O)N[C@@H](CCCCNC(=O)OC(C)(C)C)C(=O)OC(C)(C)C	.	?	.	?	.	.	/
Cc1ccc(S(=O)(=O)Nc2ccccc2NS(=O)(=O)c2ccc(C)cc2)cc1	.	/	.	/	/	/	/
C=CCOC(=O)C1=C(C)NC(SCC(=O)N(CC)CC)=C(C#N)C1c1ccco1 (stereo not drawn)	.	.[0.365 µM]	.	/	.	.	/
COc1ccc(C(=O)Nc2cc(OC)cc3cccnc23)cc1	.	.	.	.	/	.	/
O=C(CN(Cc1ccc(Cl)c(Cl)c1)S(=O)(=O)c1ccccc1)N/N=C\c1ccc2c(c1)OCO2	.	.	.	.	.	.	/
CCCc1cc(=O)n2c(nc3ccccc32)[nH]1	.	.[0.365 µM]	7.08µM	/	.	.	13.7µM
CCCN1CCN(CCCNC(=S)Nc2ccc(F)cc2)CC1	.	?	.	.	.	.	/
Cc1cccc(NS(=O)(=O)c2cccc(C(=O)NCC(c3ccco3)N3CCCCC3)c2)c1 (stereo not drawn)	.	/	3.2µM	/	/	/	.
Cc1sc2ncnc(N3CCN(c4ncccn4)CC3)c2c1C	.	.	.	.	.	.	/
Cc1ccc(S(=O)(=O)CCC(=O)NCc2ccc(Cl)cc2)cc1	.	.	.	.	.	.	/
COc1ccccc1NC(=O)Cn1cnc2c(cnn2-c2ccc(C)c(C)c2)c1=O	?	.	.	.	.	.	.
c1cncc(-c2nnc(-c3cccs3)o2)c1	.	.	8.9µM	.	.	.	19µM
C=C1C[C@H](OC(=O)C(C)(O)CCl)C2C(=C)C(=O)O[C@@H]2C2C1C[C@H](O)[C@]2(O)CCl (stereo partly drawn)	/	?	/	?	?	.	/
Cc1nc(-c2ccc(Cl)cc2)sc1C1(C)CC(c2c(Cl)cccc2Cl)=NO1 (stereo not drawn)	.	.	10µM	.	.	.	27µM
O=C(NCc1cccc(F)c1)c1ccc(NC(=O)c2nsc3ccccc23)cc1	.	/	.	/	.	/	?
Cc1ccccc1C(=O)Nc1ccc2nc(Nc3cccc(C(F)(F)F)c3)cc(C)c2c1	.	/	.	/	.	/	/
O=C(C[n+]1cccc(Br)c1)c1ccc2c(c1)CCCC2	.	/	.	/	/	/	/
O=C(Nc1cccc([N+](=O)[O-])c1)c1ccc(CSc2ccccc2)cc1	.	.	.	.	.	.	/
O=C(Nc1ccc2ccccc2c1)C(c1ccccc1F)n1c(=O)c(-c2cc3ccccc3[nH]2)nc2ccccc21 (stereo not drawn)	/	/	.	/	/	/	.
Cc1c(C(=O)NCCc2cccnc2)cnn1-c1ncc2c(n1)-c1ccccc1CC2	.	/	/	/	/	/	/
SMILES	PINK1 modulator	RORg inh	ClpP mod	Gal4-VP16 FLuc	Epigenetic derep	Sfp inh	ClpP inh valid
Cc1ccc(-c2cc(C(F)(F)F)n3nc(-c4ccc(Cl)cc4)cc3n2)cc1	.	/	.	/	.	/	/
Cc1ccc(-c2cn3c(n2)sc2cc(C(=O)NCc4cccs4)ccc23)cc1	.	/	7.1µM	/	.	/	27µM
Cc1cccc(C)c1NC(=O)Cn1cc(S(=O)(=O)Cc2ccc(F)cc2)c2ccccc21	.	/	.	/	.	/	/
CCC(=O)Nc1ccc(-c2nnc(-c3ccccc3)o2)cc1	.	?	2.82µM	?	.	.	7.69µM
Nc1ccc2nc3c(=O)n(C4CCCCC4)c(=O)[nH]c3nc2c1	.	.	.	?	.	.	/
Cc1cccc(-c2cc3nc(C)cc(N4CC(C)CC(C)C4)n3n2)c1 (stereo not drawn)	?	.	0.79µM	.	.	.	.
CCCN(CCC(=O)Nc1cc(OC)cc(OC)c1)CC1CC1	.	.	.	.	.	?	.
Cc1c(C(=O)N(C)C)sc2c1c(=O)n(-c1ccc(Cl)cc1)c(=O)n2CC(=O)C(C)(C)C	.	/	.	/	.	/	/
COc1ccc(OC)c(C(=O)CN2CCN(S(=O)(=O)c3ccc(Br)cc3)CC2)c1	.	?	.	?	.	?	/
CC(OC(=O)c1nn(C(C)C)c(=O)c2ccccc12)C(=O)Nc1ncc(Cl)cc1Cl (stereo not drawn)	.	.	.	.	.	.	.
O=C(CSc1nc2[nH]ncc2c(=O)[nH]1)Nc1cccc(Cl)c1	.	/	/	/	/	/	/
Cn1c(=O)c2c(-c3ccccc3)n(-c3cc(C(=O)O)ccc3O)cc2n(C)c1=O	.	/	.	/	/	/	/
CCOc1ccc(S(=O)(=O)Nc2ccc(C(=O)N3CC(C)OC(C)C3)cc2)cc1 (stereo not drawn)	.	/	5.62µM	/	/	/	.
COC(=O)c1cccc(-n2c(CCC(=O)O)ccc2-c2ccc(OC)cc2)c1	.	/	.	/	.	/	/
O=C1NC(c2ccco2)Nc2ccccc21 (stereo not drawn)	.	.	10µM	.	.	?	24µM
COc1ccc(OC)c(C2c3c(oc4ccc(C)cc4c3=O)C(=O)N2CCCN(C)C)c1 (stereo not drawn)	.	/	.	/	.	/	/
COc1ccc(-c2cc(C(=O)Nc3c(Cl)cc(Cl)cc3Cl)c3ccccc3n2)cc1OC	?	.	.	.	.	?	21.7µM
O=C(O)c1ccccc1C(=O)NCCc1ccc(Cl)cc1	.	.	.	.	.	.	/
CCCn1cc(CN2CCC(n3nccc3NC(=O)c3ccccc3)CC2)c(C)n1	.	.	3.2µM	.	/	.	.
CC1(C(=O)N(CC(=O)NC2CCCC2)Cc2ccco2)CC(=O)N=C2C=CC=CN21 (stereo not drawn)	.	.	3.16µM	.	.	.	17.2µM
COc1ccccc1-c1cc(C(=O)N/N=C\c2cnn(C)c2C)c2ccccc2n1	.	?	.	.	.	.	/
COc1ccccc1NC(=O)c1sc2ncn(Cc3ccccc3C)c(=O)c2c1C	/	.	.	.	.	.	?
Cc1ccc(-c2nc3cc(C(C)C)ccc3o2)cc1NC(=O)c1cc2ccccc2o1	.	/	?	/	.	/	30.6µM
CC(C)CCNC(=O)c1cc(-c2ccco2)nc2ccccc12	.	.	4µM	.	.	.	6.9µM

From PubChem
